Compound activity as filed in PubChem.
CYP2C19 activ: human CYP2C19 activators, primary screen, biochemical, luminescence. Cytochrome P450 2C19 (Homo sapiens), P33261. activation factor at 5 µM. AID 1025, 2008. recombinant CYP2C19, luciferin-H EGE luminescence; active compounds read high; 0 = fully inhibited enzyme, 1 = untreated enzyme. 96,000 tested, under 10 active;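 active = activation factor of at least 2 at 5 µM in the primary screen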;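 note: 0 = wells with 2.5 mM tranylcypromine and 1 = vehicle-only wells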
CYP2C9 act: human CYP2C9 activators, primary screen, biochemical, luminescence; activation factor at 5 µM; recombinant CYP2C9, luciferin-H conversion; active compounds read high; factor 1 = untreated enzyme, 0 = blocked; actives 1.4% (n = 96,000); Cytochrome P450 2C9 (Homo sapiens), P11712;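 active = activation factor of 2 or more for CYP2C9 at a 5 µM dose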;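 note: 0 = sulfaphenazole-blocked wells and 1 = vehicle-only wells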
Target sequence (P11712 whole entry, looked up): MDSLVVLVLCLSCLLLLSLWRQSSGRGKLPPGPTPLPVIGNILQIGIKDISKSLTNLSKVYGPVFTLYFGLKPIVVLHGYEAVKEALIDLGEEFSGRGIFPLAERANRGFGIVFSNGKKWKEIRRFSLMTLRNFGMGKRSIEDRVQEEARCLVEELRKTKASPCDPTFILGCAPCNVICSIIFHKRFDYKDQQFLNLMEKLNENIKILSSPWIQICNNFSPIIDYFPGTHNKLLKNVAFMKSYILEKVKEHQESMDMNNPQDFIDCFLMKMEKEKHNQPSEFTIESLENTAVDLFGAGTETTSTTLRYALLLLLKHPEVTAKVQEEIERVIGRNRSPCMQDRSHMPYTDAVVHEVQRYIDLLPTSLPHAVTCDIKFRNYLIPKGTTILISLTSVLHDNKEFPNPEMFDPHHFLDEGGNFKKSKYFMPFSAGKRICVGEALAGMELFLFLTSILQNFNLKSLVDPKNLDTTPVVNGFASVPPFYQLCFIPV
CYP2C19 inh: blockers of cytochrome P450 2C19 activity – biochemical, luminescence, ADME assay, primary screen; P33261; CYP2C19 Supersomes, luciferin-H EGE luminescence, 30 min; inhibition, % at 5 µM; actives 21% (n = 96,000); AID 778, 2007;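 active = CYP2C19 inhibition above a set limit at 5 µM in the primary screen, cut at about 50% in these data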;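 note: plate controls were negative control wells for no effect and 2.5 mM tranylcypromine positive control for full effect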
PostGolgi ctrl: growth inhibition of yeast control strain, primary screen, counter-screen for post-Golgi transport modulator project. inhibition, % at 10 µM. actives 5% (n = 98,000). AID 738, 2007. efflux-deficient yeast background strain, growth absorbance A615, 16 h
CYP2C9 inh: blockers of cytochrome P450 2C9 activity – biochemical, luminescence, ADME assay, primary screen. P11712. CYP2C9 Supersomes, luciferin-H conversion. inhibition, % at 5 µM. actives 20% (n = 96,000). AID 777, 2007;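 active = blocking of liver enzyme CYP2C9 beyond about 50% at 5 µM, limit read from the data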
PostGolgi yeast: phenotypic screen on post-Golgi transport, primary screen | post-Golgi transport phenotypic cell assay | inhibition, % at 10 µM | actives 0.9% (n = 98,000);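 note: yeast cells grown in 1536-well plates; yeast grown about 18 h at 30C before absorbance read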
Active calls of the source: *; x = no result given. Rows were chosen to be rich in hits. Some 32% of all compounds tested hit in one or more screens of this group. Cut-off read from the data, not from the text of the source, unless noted: active = inhibition above about 30%; inactive = the rest.

SMILES	CYP2C19 activ	CYP2C9 act	CYP2C19 inh	PostGolgi ctrl	CYP2C9 inh	PostGolgi yeast
COc1cccc(NS(=O)(=O)c2c(C)n(C)c(=O)n(C)c2=O)c1	0.8	1	15	0	0	7
CC(C)OCCCNS(=O)(=O)c1ccc2c(c1)OCCO2	0.2	2.2*	77*	6	-124	3
CC(=O)N(C)C1(c2nnnn2CCOC(=O)Nc2cccc3ccccc23)CCCC1	0.8	1	18	-5	0	-4
CCOC(=O)C1C(=O)C=C(/C=C/c2ccccc2)CC1c1ccc(Cl)cc1 (stereo not given)	0.9	0.8	10	16	21	9
O=c1[nH]c(Nc2ccc(F)cc2)cc2ccccc12	0.1	0.2	86*	-5	78*	8
COc1cccc(C(=O)Nc2c(C(N)=O)oc3ccccc23)c1	0.9	3.3*	6	15	-234	-9
COc1ccc2cnn(-c3ccccc3C)c(=O)c2c1OC	x	x	x	0	x	3
c1cc2nncn2nc1N1CCCC1	0.5	1	53*	-6	-1	-11
Cc1cc(C(=O)Nc2ccc(N3CCOCC3)cc2)c2ccccc2n1	1	1.1	0	1	-11	6
CC1CC(C)CN(C(=O)c2ccc3c(c2)N(Cc2ccccc2)CCS3)C1 (stereo not given)	0.7	0.9	34	75*	11	88*
CC(=O)COc1cc(C)cc2oc(=O)c(C)c(C)c12	0.8	0.7	17	5	34	21
CCc1c(C(=O)Nc2cc(C)cc(C)c2)[nH]c(C)c1C(C)=O	0.6	0.4	44	28	60*	-3
CCc1ccc(C(=O)CC2(O)C(=O)N(CN3CCOCC3)c3ccccc32)cc1 (stereo not given)	0.7	1.1	25	2	-7	-12
O=C(O)CCCNS(=O)(=O)c1cccs1	1	1	3	14	2	0
COc1cccc(OC)c1C(=O)n1nc(C)cc1C	1	1.2	2	-6	-23	15
COc1ccc(N/C(C)=C2/C(=O)C(=O)N(CCO)C2c2ccc(Br)cc2)cc1 (stereo not given)	0.4	0.5	60*	6	52*	-5
CCCn1c(SCC(=O)Nc2ccccc2-c2ccccc2)nnc1-c1ccoc1C	0.2	0.1	82*	14	87*	1
Cc1ccc2nc3ccc(N4CCCCCCC4)nn3c(=O)c2c1	0.4	0.3	64*	22	70*	-3
Cc1ccc(S(=O)(=O)C2(C(=O)Nc3cccnc3)CC2)cc1	0.4	0.7	56*	3	32	-3
COc1cccc(Oc2nnnn2-c2ccccc2)c1	0.4	0.8	60*	11	25	4
CC(Oc1ccc(Cl)cc1Cl)C(=O)N(Cc1ccco1)C1CCS(=O)(=O)C1 (stereo not given)	0.5	0.8	48	21	21	24
S=C(NCc1cccnc1)Nc1ccc(Cl)cc1	0.6	0.6	39	5	35	3
NC(=O)COC(=O)CCCc1c[nH]c2ccccc12	0.9	1.2	6	5	-15	-2
COc1ccc(N(CC(O)CN2C(=O)NC(C)(C)C2=O)S(=O)(=O)c2ccc(C)cc2)cc1 (stereo not given)	0.4	0.3	61*	7	66*	20
CCCCNc1nc(N(C)c2ccccc2)nc(-n2ccnc2)n1	0.1	0.2	85*	69*	84*	96*
SMILES	CYP2C19 activ	CYP2C9 act	CYP2C19 inh	PostGolgi ctrl	CYP2C9 inh	PostGolgi yeast
COc1ccc(-c2noc(CSc3nnc(CCc4ccccc4)n3-c3ccccc3)n2)cc1OC	0	0.2	99*	21	80*	19
COc1ccc(C(=O)C2CCN(S(=O)(=O)c3ccc4c(c3)OCCO4)CC2)cc1	0	0.9	98*	27	14	-3
CCn1c(SCc2ccc(F)cc2)nnc1-c1nn(-c2ccccc2)ccc1=O	1.1	1.2	-9	3	-21	-1
Cc1noc(C)c1S(=O)(=O)N(C)CC(=O)NCc1ccccc1	0.9	1	5	-1	-1	4
CN(CC(=O)NCCCN1CCOCC1)S(=O)(=O)c1ccc(Br)cc1	1.1	1.1	-12	12	-6	-3
O=C(Cc1c(F)c(F)c(F)c(F)c1F)OC12CC3CC(C1)C(=O)C(C3)C2	0.3	1	72*	4	-1	6
O=C(CCCC(=O)OCC(=O)NC1CCCC1)Nc1ccccn1	1.1	1	-5	7	-4	17
CCOC(=O)C1CCN(C(=S)Nc2cccc(C)c2)CC1	0	0.8	96*	3	24	-5
Cn1c(SCC(=O)NCc2cccs2)nnc1-c1ccco1	1	1	4	4	-4	-5
Cn1cc(S(=O)(=O)CC(=O)Nc2ccc(Br)cc2)c2ccccc21	0	1	99*	9	-1	1
Cc1cccc(NCCNc2cccc(C)c2)c1	0.5	0.9	47	14	6	0
CC(=O)c1cccc(NS(=O)(=O)c2ccc(N/C=C\C(=O)c3ccc(F)cc3)cc2)c1	0.9	0.7	14	26	29	2
O=C1CC(c2ccco2)CC(O)=C1C=Nc1ccc(Br)cc1 (stereo not given)	0.8	0.6	22	1	40	-3
COc1ccc(CCCC(=O)O)c(C)c1	x	x	x	2	x	8
CC1CCCCN1CCNS(=O)(=O)c1ccc2c(c1)oc(=O)n2C (stereo not given)	1.2	1.2	-23	13	-18	3
CCCCNc1ncnc2c1cnn2-c1ccc(Cl)cc1	0.7	0.3	28	35*	70*	-2
Cc1ccc(SCCNS(C)(=O)=O)cc1	0.8	0.8	19	-5	21	11
CC(C)(C)c1ccc(C(=O)NC(Cc2ccccc2)C(=O)O)cc1 (stereo not given)	1	0.9	1	2	8	-4
COC(=O)c1ccccc1S(=O)(=O)N(Cc1cc2ccc(OC)cc2[nH]c1=O)CC1CCCO1 (stereo not given)	0.6	0.1	38	9	90*	1
Cc1nn(-c2ccc(C(=O)Nc3nnc(C4CC4)s3)cc2)c(C)c1Cl	0.8	0.5	18	-3	45	-13
O=C(Nc1ccc2c(c1)CCC2)C1COc2ccccc2O1 (stereo not given)	0	1	95*	6	-1	0
O=C(CSc1cccc[n+]1[O-])c1cc2ccccc2o1	0.9	1.1	7	-2	-5	-5
